In PubChem BioAssay (NCI):
Compounds without any hit were thinned out: in the full panel of roughly 83,000, 20% have a hit.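 How to read the values: 0–100, growth inhibition (40 = 60% inhibited); 0, no net growth; -100 to 0, cell death (-40 = 40% of starting cells died; -100 = all dead).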 Unmarked numbers belong to inactive results. Calls of active or inactive are those of the source. The calls were made as follows: active = growth percent below 10; inactive = the rest.

How the values were obtained:
Test in all cases: NCI-60 one-dose screen, 48 h (100 = growth as untreated, 0 = no growth, -100 = all killed)
Details in all cases: 10 µM unless noted
[1] = tested on: NCI-H23 lung
[2] = tested on: NCI-H226 lung
[3] = tested on: NCI-H322M lung
[4] = tested on: HOP-62 NSCLC
[5] = tested on: NCI-H460 lung
[6] = tested on: HOP-92 NSCLC
[7] = tested on: NCI-H522 lung
[8] = tested on: A549/ATCC NSCLC
[9] = tested on: 786-0 renal
[10] = tested on: COLO 205 colon

| Structure (SMILES) | growth [1] | growth [2] | growth [3] | growth [4] | growth [5] | growth [6] | growth [7] | growth [8] | growth [9] | growth [10] |
| --- | --- | --- | --- | --- | --- | --- | --- | --- | --- | --- |
| Fc1ccc(-c2cn3c(-c4c[nH]c5ccc(Br)cc45)csc3n2)cc1 | 30.4% | 59.8% | 81.4% | 34.8% | 52.9% | 22.2% | 85.1% | 78.6% | 97.2% | 76.9% |
| CCOC(=O)c1c(NC(=O)c2ccc(C(F)(F)F)cc2)sc2c(CN3CCN(C)CC3)c(O)ccc12 | 56.4% | -6.63% (active) | 10.2% | -78.6% (active) | -70.7% (active) | 24.2% | -21.3% (active) | -74.8% (active) | -93.6% (active) | -67.5% (active) |
| COc1cc(-c2nc(-c3ccccc3)[nH]c2-c2ccnc(NCCCNS(=O)(=O)c3ccc(C)cc3)n2)ccc1F | 103% | 75.7% | 93.1% | 150% | 91.9% | 122% | 80% | 74.2% | 94.5% | 96% |
| CC(C)NC(=O)c1cc(-c2ccc(NC(=O)Nc3ccc(F)cc3)cc2)nc2cccnc12 | 99.4% | 99.1% | 104% | 101% | 104% | 96.7% | 96.8% | 104% | 97.1% | 118% |
| CC1=C(C)C(=O)C(Nc2cccc(C(F)(F)F)c2)=C(Br)C1=O | 88.8% | 83.2% | 100% | 81.1% | 96.4% | 25% | 29.2% | 94.4% | 97% | 115% |
| C#C[C@]1(O)CC[C@H]2[C@@H]3CC=C4c5sc(NCc6ccccc6)nc5CC[C@]4(C)[C@H]3CC[C@@]21C | 54.2% | 75.6% | 59.9% | 14.1% | 51.8% | 23.1% | 80% | 52% | -72.3% (active) | 37% |
| O=C(Nc1cc(C(F)(F)F)cc(C(F)(F)F)c1)Nc1ccc2oc(=O)ccc2c1 | -0.22% (active) | 18.8% | 13.4% | 23.9% | 6.36% (active) | -26.2% (active) | -13.5% (active) | 15.2% | 10.6% | -12.3% (active) |
| CCCc1cc2cc(-n3nc(CC)c4c3CC(C)(C)CC4=O)cc(NC3CCC(O)CC3)c2c(=O)[nH]1 (stereo not given) | 18.3% | 13.9% | 35.1% | 15.4% | -12.1% (active) | -1.33% (active) | 17.7% | 25% | -12.4% (active) | 8.47% (active) |
| C[C@H](Nc1ncnc2ccc(-c3cnc(Cl)c(NS(C)(=O)=O)c3)cc12)c1ccccc1 | -5.76% (active) | 1.56% (active) | -31.1% (active) | -16.3% (active) | 4.11% (active) | -11.7% (active) | -48.8% (active) | -49.8% (active) | -6.23% (active) | -93.2% (active) |
| CCNC(=O)Oc1ccc(/C(=C(/C)c2ccc(Cl)cc2)c2ccc(OCCN3CCCCCC3)cc2)cc1 | 22.1% | 80.9% | 75.9% | -19.9% (active) | -62.3% (active) | 60% | 82.4% | 43.9% | 22.5% | -74.5% (active) |
| CN1CCN(Cc2ccc(NC(=O)c3cncc(C#Cc4cnc5ccc(OCC6COC6)nn45)c3)cc2C(F)(F)F)CC1 | -58% (active) | -65.2% (active) | -36.5% (active) | -72.3% (active) | -81% (active) | -33.4% (active) | -70.7% (active) | -68.7% (active) | -85.6% (active) | -76.3% (active) |
| CCc1cc(OC(=O)N2CCC(N3CCCCC3)CC2)ccc1Nc1cc(-c2ccc(-n3cccn3)cc2)[nH]n1 | 80.3% | 77.9% | 101% | 66.3% | -15.5% (active) | 103% | 96.2% | 53.8% | 58% | 60.1% |
| C=C(C)[C@@H]1CC[C@]2(C(=O)N3CCN(C)CC3)CC[C@]3(C)[C@H](CC[C@@H]4[C@@]5(C)CC[C@H](OP(=O)(OCC)OCC)C(C)(C)[C@@H]5CC[C@]43C)[C@@H]12 | 83.1% | 75.8% | 101% | 96.2% | 91.3% | 63.8% | 81.7% | 75.6% | 70.3% | 90.8% |
| CC(Nc1ncnc2ccc(-c3cnc(N)nc3)cc12)c1ccccc1 (stereo not given) | 50.3% | 20.6% | 2.74% (active) | 31.2% | 35.1% | -0.545% (active) | 11.9% | 32.7% | 23.7% | 49.6% |
| Cc1ccccc1NC(=O)Nc1nc2ccc([N+](=O)[O-])cc2s1 | 5.79% (active) | 15.4% | 9.34% (active) | 2.78% (active) | 5.87% (active) | -24.6% (active) | -10.9% (active) | 9.2% (active) | 13.1% | 10.9% |
| C/C(=C(\c1ccc(O)cc1)c1ccc(OCCN2CCCCCC2)cc1)c1ccc(Cl)cc1 | -80.3% (active) | -64.1% (active) | -18.9% (active) | -82.5% (active) | -55.9% (active) | -86.8% (active) | -86.9% (active) | -72.4% (active) | -77.4% (active) | -63.4% (active) |
| CCC(=C(c1ccc(OCCN(C)C)cc1)c1ccc(OCCN(C)C)cc1)c1ccc(Cl)cc1 | 21.9% | 21.7% | 5.04% (active) | -65.7% (active) | -64.8% (active) | -5.13% (active) | -48.3% (active) | -72.3% (active) | -80.7% (active) | -67.3% (active) |
| COc1ccc(C2CC(c3cccc(OCCCCOc4cccc(C5=NOC(c6ccc(OC)cc6)C5)c4)c3)=NO2)cc1 (stereo not given) | 103% | 100% | 94.7% | 105% | 102% | 104% | 86.4% | 88.5% | 99.1% | 100% |
| C#CCOc1ccc(-c2csc(NC(=O)C=C)n2)cc1NS(=O)(=O)c1cccc2c(N(C)C)cccc12 | 56.4% | 33.1% | 87.6% | 93.2% | 81.2% | 0.234% (active) | 29.9% | 65.4% | 8.71% (active) | 67.6% |
| CCCc1[nH]c(-c2cc(N)ccc2Cl)c2c1C(=O)CCCC2 | 93.3% | 98.1% | 89.1% | 94.5% | 102% | 81.6% | 90.9% | 91.9% | 91% | 121% |
| O=C(CCCCCCNC(=O)C(O)(O)C(F)(F)F)Nc1ccc(Br)cc1 | 10.9% | 37.2% | 27.1% | -9.13% (active) | 12.5% | -5.9% (active) | -36.6% (active) | 7.9% (active) | 25.4% | -60.8% (active) |
| Cc1ccc(-c2cc3nc(C(Cl)Cl)nc(-c4ccc(S(=O)(=O)N(C)C)cc4)n3n2)cc1 | 90.9% | 87.7% | 107% | 77.9% | 93.5% | 128% | 89.7% | 88.4% | 97.9% | 98.1% |
| O=C(Nc1ccc(Cl)c(C(F)(F)F)c1)Nc1ccc2c(ccn2C(=O)c2cccc(F)c2)c1 | 10.3% | 36.5% | 73.1% | 54.5% | 13.2% | 5.69% (active) | 5.03% (active) | 30.6% | 42.4% | 25.3% |
| O=C1/C(=C/C=C/c2ccco2)SC(=S)N1Cc1ccccc1 | 89.6% | 95.2% | 91.8% | 105% | 95.2% | 87.1% | 98.4% | 93.7% | 101% | 121% |
| O=C(CCCCCCN1CC(=O)N2[C@@H](C3CC3)c3[nH]c4ccccc4c3C[C@H]2C1=O)NO | 66.4% | 95% | 74.6% | 69.6% | 74.5% | 53.4% | 24.4% | 99% | 108% | 98% |
